The campaign covered roughly 39,000 compounds. About 3,300 (8.5%) were called active. The entries come from a sample that favours actives as a whole.

The test has as its system HepG2. In words: cytotoxicity call (relative viability < 0.9). The conditions noted are these: 10 µM.
As for `C[C@H]1CN([C@@H](C)CO)C(=O)c2cc(C#Cc3ccccc3F)cnc2O[C@@H]1CN(C)C(=O)c1ccc2c(c1)OCO2`, the cytotoxicity call is “inactive”.

As to `O=C(CN1CCOCC1)N[C@H]1CC[C@H](CCn2cc(C3CC3)nn2)O[C@@H]1CO`, the cytotoxicity call was “inactive”. Turning to `Cc1noc(C)c1S(=O)(=O)Nc1cccc2c1O[C@H](CN(C)Cc1ccc(C(=O)O)cc1)[C@@H](C)CN([C@H](C)CO)C2=O`, the cytotoxicity call was “inactive”.

In the case of `O=c1nc(N2CCc3ccccc3C2)cn[nH]1`, the cytotoxicity call is “inactive”. To `C[C@@H]1CN([C@H](C)CO)C(=O)c2cccc(NS(=O)(=O)c3cccs3)c2O[C@@H]1CN(C)Cc1ccncc1` belongs “inactive”.

Take `COc1cccc(S(=O)(=O)N2C[C@H](O)COC[C@H]3O[C@@H](CC(=O)N4CCN(c5ccccc5)CC4)CC[C@@H]32)c1`: the cytotoxicity call is “inactive”. As for `O=C(C[C@H]1C=C[C@H](NC(=O)CN2CCOCC2)[C@@H](CO)O1)NCCc1ccccc1`, the cytotoxicity call is “inactive”.

Turning to `C[C@H](CO)N1C[C@H](C)[C@H](CN(C)C(=O)c2ccc3c(c2)OCO3)Oc2ncc(C3=CCCC3)cc2C1=O`, the cytotoxicity call was “inactive”. In the case of `C[C@@H]1CN([C@@H](C)CO)S(=O)(=O)c2ccc(Br)cc2O[C@H]1CN(C)CC1CCOCC1`, the cytotoxicity call was “inactive”. `COc1ccc(CN(C)C[C@@H]2Oc3c(NS(=O)(=O)c4cn(C)cn4)cccc3C(=O)N([C@H](C)CO)C[C@H]2C)cc1`: the cytotoxicity call was “inactive”. To `Cc1ccc(S(=O)(=O)N(C)C[C@@H]2Oc3ccc(NC(=O)Nc4ccc(C(F)(F)F)cc4)cc3CC(=O)N([C@@H](C)CO)C[C@@H]2C)cc1` belongs “active”; to `CCCNC(=O)N1C[C@]2(CCN(CC2)S(=O)(=O)c2ccc(cc2)OC)c2c(n(c3cc(ccc23)OC)C)[C@@H]1CO`, “active”. As for `O=C(C[C@@H]1CC[C@H]2[C@@H](COC[C@@H](O)CN2C(=O)Nc2ccc(Cl)c(Cl)c2)O1)NCc1ccc(Cl)c(Cl)c1`, the entry is “active”; as for `Cc1ccc(S(=O)(=O)N(C)C[C@@H]2Oc3ccc(NS(=O)(=O)c4cn(C)cn4)cc3CC(=O)N([C@H](C)CO)C[C@H]2C)cc1`, “inactive”.

As for `C[C@H]1CN([C@@H](C)CO)C(=O)Cc2cc(NC(=O)Nc3ccc(F)cc3)ccc2O[C@H]1CN(C)Cc1ccc(-c2ccccc2)cc1`, the cytotoxicity call was “active”.

Regarding `C[C@@H]1CN([C@H](C)CO)C(=O)c2cc(NC(=O)NC3CCCCC3)ccc2O[C@@H](C)CCCCO[C@H]1CN(C)Cc1ccccc1`, the cytotoxicity call is “inactive”. To `C[C@@H]1CCCCO[C@H](CN(C)Cc2ccc(C(F)(F)F)cc2)[C@@H](C)CN([C@H](C)CO)C(=O)c2cc(NC(=O)Nc3ccc(C(F)(F)F)cc3)ccc2O1` belongs “active”; to `Cc1c(C)n2c3c(=O)n(C)c(=O)n(C)c3nc2n1CCO`, “inactive”; to `C[C@@H]1CN([C@@H](C)CO)C(=O)Cc2cc(NS(=O)(=O)c3cn(C)cn3)ccc2O[C@@H]1CN(C)S(=O)(=O)c1cccs1`, “inactive”. With `Cc1ccc(S(=O)(=O)N(C)C[C@@H]2Oc3ccc(NC(=O)CCCN(C)C)cc3C(=O)N([C@H](C)CO)C[C@@H]2C)cc1`, the cytotoxicity call is “inactive”. On to `COc1ccc(NC(=O)N(C)C[C@@H]2OCCCC[C@@H](C)Oc3ccc(NC(=O)Nc4cccc5ccccc45)cc3C(=O)N([C@H](C)CO)C[C@@H]2C)cc1`, for which the cytotoxicity call is “inactive”. To `C[C@@H]1CN([C@@H](C)CO)C(=O)Cc2cc(NC(=O)CCCCCC(=O)Nc3ccccc3N)ccc2O[C@H]1CN(C)Cc1ccc(C(F)(F)F)cc1` belongs “inactive”; to `CC(C)(C)c1cc(NC(=O)Nc2ccc(Oc3ccnc4nc(O)cnc34)cc2F)n(-c2ccccc2)n1`, “inactive”. To `C[C@@H]1CCCCO[C@@H](CN(C)C(=O)C2CCCCC2)[C@H](C)CN([C@H](C)CO)C(=O)c2cc(NC(=O)Cc3ccccc3)ccc2O1` belongs “inactive”. To `C[C@H](CO)N1C[C@H](C)[C@H](CN(C)Cc2ccc(C(=O)O)cc2)Oc2ccc(NS(C)(=O)=O)cc2C1=O` belongs “inactive”; to `C[C@@H]1CN([C@@H](C)CO)C(=O)Cc2cc(NS(=O)(=O)c3ccc(F)cc3)ccc2O[C@@H]1CN(C)Cc1ccc(-c2ccccc2)cc1`, “active”; to `Cc1noc(C)c1NC(=O)Nc1ccc2c(c1)CC(=O)N([C@H](C)CO)C[C@H](C)[C@@H](CN(C)S(=O)(=O)c1cccs1)O2`, “inactive”. In the case of `C[C@@H]1CCCCO[C@H](CN(C)C(=O)NC2CCCCC2)[C@H](C)CN([C@@H](C)CO)C(=O)c2cc(NC(=O)c3ccncc3)ccc2O1`, the cytotoxicity call was “inactive”. To `COc1cccc(C)c1NC(=O)O[C@H]1[C@H](OC(=O)Nc2ccccc2-c2ccccc2)[C@H](OC(=O)Nc2ccccc2-c2ccccc2)[C@@H](OC)O[C@@H]1CO` belongs “inactive”; to `CO[C@@H]1CN(C)C(=O)c2ccc(NS(=O)(=O)c3ccccc3C)cc2OC[C@H](C)N(S(C)(=O)=O)C[C@H]1C`, “inactive”. For the molecule `CN1C(=O)[C@@H]2[C@@H]3C[C@H]4[C@@H](O[C@H]1[C@H]42)[C@H]3O`, the cytotoxicity call is “inactive”. `Cc1noc(C)c1S(=O)(=O)Nc1ccc2c(c1)CC(=O)N([C@@H](C)CO)C[C@@H](C)[C@@H](CN(C)Cc1ccc(Oc3ccccc3)cc1)O2`: the cytotoxicity call was “active”. As for `C[C@H]1CN([C@@H](C)CO)C(=O)Cc2cc(NC(=O)Cc3cn(C)c4ccccc34)ccc2O[C@H]1CN(C)Cc1ccc(C(F)(F)F)cc1`, the entry is “active”; as for `COCC(=O)N1C[C@H](C)[C@@H](OC)CN(C)C(=O)c2ccc(NC(=O)c3ccc(F)cc3)cc2OC[C@H]1C`, “inactive”; as for `CN1C(=O)c2cc(NC(=O)C3CCOCC3)ccc2OC[C@@H]2O[C@H](CC(=O)NCCc3ccncc3)CC[C@@H]21`, “inactive”. As to `C[C@@H]1CCCCO[C@H](CN(C)Cc2ccccc2)[C@@H](C)CN([C@@H](C)CO)C(=O)c2cc(NC(=O)c3ccccc3)ccc2O1`, the cytotoxicity call was “inactive”. As for `O=C(O)c1cccnc1`, the entry is “inactive”.

As to `CCOC(=O)C1CCN(C)CC1`, the cytotoxicity call was “inactive”. To `COc1ccc([Si](C)(C)[C@H]2[C@H](CC(=O)N(CCO)Cc3ccccc3)O[C@@]3(C(=O)N(Cc4cccc(N5CCOC5=O)c4)c4ccccc43)[C@@H]2C)cc1` belongs “inactive”. For the molecule `C[C@@H]1CCCCO[C@@H](CN(C)Cc2ccncc2)[C@H](C)CN([C@H](C)CO)C(=O)c2cc(NC(=O)C3CCCCC3)ccc2O1`, the cytotoxicity call is “inactive”. As for `CC(C)NC(=O)Nc1ccc2c(c1)C(=O)N([C@H](C)CO)C[C@H](C)[C@@H](CN(C)Cc1ccccc1)OCCCC[C@@H](C)O2`, the entry is “inactive”; as for `C[C@@H]1CCCCO[C@@H](CN(C)C(=O)Nc2ccc(F)cc2)[C@H](C)CN([C@H](C)CO)C(=O)c2cc(NC(=O)Nc3ccccc3)ccc2O1`, “inactive”. As for `Cc1cccc2c3c(ccc12)C1=C(C(=O)C3=O)C(C)CO1` (stereo not given), the entry is “active”; as for `COc1ccc(NC(=O)Nc2ccc3c(c2)C(=O)N([C@H](C)CO)C[C@H](C)[C@H](CN(C)C(=O)Nc2ccc(C(F)(F)F)cc2)O3)cc1`, “inactive”. For the molecule `C[C@@H]1CCCCO[C@H](CN(C)S(=O)(=O)c2ccc(Cl)cc2)[C@@H](C)CN([C@H](C)CO)C(=O)c2cc(NS(=O)(=O)c3cccs3)ccc2O1`, the cytotoxicity call is “inactive”.

Consider `COc1ccc(CN(C)C[C@H]2OCCCC[C@H](C)Oc3ccc(NC(=O)Nc4ccc5c(c4)OCO5)cc3C(=O)N([C@@H](C)CO)C[C@H]2C)cc1`, for which the cytotoxicity call was “active”. As for `C[C@@H]1CCCCO[C@@H](CN(C)C(=O)C2CCCCC2)[C@H](C)CN([C@@H](C)CO)C(=O)c2cc(NC(=O)Nc3ccc(C(F)(F)F)cc3)ccc2O1`, the entry is “active”. To `COc1ccc(CN(C)C[C@H]2OCCCC[C@@H](C)Oc3ccc(NS(=O)(=O)c4ccc(C)cc4)cc3C(=O)N([C@@H](C)CO)C[C@@H]2C)cc1` belongs “inactive”. To `CCOC(=O)OC[C@@H]1[C@@H]2NC(=O)N(C)[C@@]1(COC(=O)NCCCCCC(=O)NO)Oc1ccccc12` belongs “inactive”; to `Cc1cccc(C(=O)NN)c1`, “inactive”. As to `O=C(C[C@H]1C[C@@H]2c3cc(NC(=O)NC4CCCC4)ccc3O[C@@H]2[C@H](CO)O1)NCc1ccc(-c2ccccc2)cc1`, the cytotoxicity call was “active”.

As for `CO[C@@H]1CN(C)C(=O)c2ccc(NC(=O)C3CC3)cc2OC[C@H](C)N(C(=O)Cc2ccccn2)C[C@@H]1C`, the cytotoxicity call is “inactive”.

As to `C=C(CO)C(=O)O[C@H]1C[C@@]2(C)OC(=O)/C(=C/C)[C@]2(O)CC[C@@]2(C)CC(=O)[C@]1(C(=C)C(=O)OC)O2`, the cytotoxicity call is “inactive”.

As to `COc1ccc2c3c(n(c2c1)C)[C@H](CO)N(C[C@]13CN(C1)C(=O)C1CC1)C(=O)CN1CCOCC1`, the cytotoxicity call is “inactive”.

Take `COc1ccc2c(C)cc(=O)oc2c1`: the cytotoxicity call is “inactive”. As for `COc1cc(CCC(=O)O)oc(=O)c1`, the cytotoxicity call was “inactive”.

For `C[C@@H]1CN([C@@H](C)CO)C(=O)c2cc(NC(=O)Nc3ccc(C(F)(F)F)cc3)ccc2O[C@@H](C)CCCCO[C@H]1CN(C)S(=O)(=O)c1ccccc1`, the cytotoxicity call was “inactive”. Consider `CC(C)C1=CC2=CCC3C(C)(C(=O)O)CCCC3(C)C2CC1` (stereo not given), for which the cytotoxicity call is “inactive”. Regarding `O=C(C[C@@H]1CC[C@H]2[C@@H](COC[C@@H](O)CN2S(=O)(=O)c2ccccc2F)O1)N1CCC(Cc2ccccc2)CC1`, the cytotoxicity call is “inactive”. To `CCCNC(=O)N1C[C@]2(CCN(CC2)S(=O)(=O)c2cccc(c2)OC)c2c(n(c3cc(ccc23)OC)C)[C@H]1CO` belongs “inactive”. To `Cc1noc(C)c1NC(=O)N(C)C[C@@H]1Oc2ccc(NS(=O)(=O)c3ccccc3)cc2C(=O)N([C@@H](C)CO)C[C@H]1C` belongs “inactive”; to `C[C@@H]1CCCCO[C@@H](CN(C)C(=O)Cc2ccccc2)[C@H](C)CN([C@@H](C)CO)C(=O)c2cc(NC(=O)Nc3ccc(C(F)(F)F)cc3)ccc2O1`, “inactive”; to `C[C@H](CO)N1C[C@H](C)[C@H](CN(C)C(=O)Nc2ccc3c(c2)OCO3)Oc2ccc(N(C)C)cc2CC1=O`, “inactive”.

For `CN(C)CCCCNC(=O)[C@@H]1C[C@@H]2C(=O)N[C@@H](CCCC[N+](C)(C)C)C(=O)N2[C@@H]1c1cccc(OCCO)c1`, the cytotoxicity call was “inactive”.

In the case of `COc1cccc(S(=O)(=O)N2[C@@H]3CC[C@@H](C3)[C@H]2c2nc3cccc(OCc4ccc(F)cc4)c3[nH]2)c1`, the cytotoxicity call is “active”. As for `C[C@@H]1CN([C@H](C)CO)C(=O)c2cc(NC(=O)Nc3ccc(F)cc3)ccc2O[C@@H]1CN(C)Cc1ccc(Oc2ccccc2)cc1`, the entry is “active”. As for `CN1C(=O)c2cc(NC(=O)c3ccc(F)cc3)ccc2OC[C@@H]2O[C@@H](CC(=O)N3CCOCC3)CC[C@H]21`, the entry is “active”. As for `Nc1nc(N)c2nc(CNc3ccc(C(=O)NC(CCC(=O)O)C(=O)O)cc3)cnc2n1` (stereo not given), the entry is “active”; as for `COc1ccc(S(=O)(=O)Nc2cccc3c2O[C@H](CN(C)C(=O)Nc2cccc4ccccc24)[C@H](C)CN([C@H](C)CO)C3=O)cc1`, “inactive”; as for `COCC#Cc1cnc2c(c1)C(=O)N([C@H](C)CO)C[C@@H](C)[C@H](CN(C)S(=O)(=O)c1cn(C)cn1)O2`, “inactive”.

Values taken from the antibiotic and cytotoxicity screens of Wong et al. (2023).
